The source of these data is PubChem BioAssay (NCI).

Assay in all cases: NCI-60 one-dose screen, 48 h (100 = growth as untreated, 0 = no growth, -100 = all killed)
In one assay the test system is NCI-H23 lung. Conditions: 10 µM unless noted.
Another assay concerns NCI-H226 lung. Conditions: 10 µM unless noted.
The subject of the next assay is NCI-H322M lung. Conditions: 10 µM unless noted.
The test system of the next assay is HOP-62 NSCLC. Conditions: 10 µM unless noted.
The next assay relates to NCI-H460 lung. Conditions: 10 µM unless noted.
The test system of the next assay is HOP-92 NSCLC. Conditions: 10 µM unless noted.
For another assay, the system named is NCI-H522 lung. Conditions: 10 µM unless noted.
For the next assay, the system named is A549/ATCC NSCLC. Conditions: 10 µM unless noted.
The test system of the next assay is 786-0 renal. Conditions: 10 µM unless noted.
A further assay deals with COLO 205 colon. Conditions: 10 µM unless noted.
The next assay concerns DU-145 prostate. Conditions: 10 µM unless noted.
Another assay has as its system K-562 leukemia. Conditions: 10 µM unless noted.
The test system of a further assay is MALME-3M melanoma. Conditions: 10 µM unless noted.
The subject of another assay is MDA-MB-231 breast. Conditions: 10 µM unless noted.
In the next assay the test system is RXF 393 renal. Conditions: 10 µM unless noted.
For a further assay, the system named is SF-268 CNS. Conditions: 10 µM unless noted.
Another assay concerns SF-295 CNS. Conditions: 10 µM unless noted.
In a further assay the test system is SF-539 CNS. Conditions: 10 µM unless noted.
The test system of another assay is UACC-257 melanoma. Conditions: 10 µM.
Another assay concerns M14 melanoma. Conditions: 10 µM unless noted.

This is part of a sample that, as a whole, favours compounds with a hit. Of some 83,000 tested, about 20% had one in any assay.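 For each line, cells grew in 96-well plates with the test compound present at a single concentration for 48 hours.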 A number with no mark means an inactive call. Activity calls are given as the source filed them. The calls were made as follows: active = growth percent below 10; inactive = the rest.

As to `NS(=O)(=O)c1ccc(Nc2nc(N/N=C/c3ccc(F)cc3)nc(Nc3ccccc3)n2)cc1`, the growth in the assay on NCI-H23 lung is 54.2%; in the assay on NCI-H226 lung, 50.8%; in the assay on NCI-H322M lung, 58.1%; with HOP-62 NSCLC, 17.9%; in the assay on NCI-H460 lung, 65.1%; with HOP-92 NSCLC, 63.5%. Also, the growth in the assay on NCI-H522 lung was 15.5%; in the assay with A549/ATCC NSCLC it was 7.78% (active); with 786-0 renal it was 58.8%; in the assay on COLO 205 colon, 20.9%; in the assay with DU-145 prostate, 31.1%; in the assay with K-562 leukemia it was 54.6%. Also, the growth in the assay with MALME-3M melanoma is 57.5%; with MDA-MB-231 breast, 61.8%; in the assay with RXF 393 renal, 57.9%; with SF-268 CNS it was 41.3%; in the assay on SF-295 CNS it was 70.1%; in the assay with SF-539 CNS, 62.2%. Also, the results for the growth in the assay on UACC-257 melanoma and in the assay on M14 melanoma were 47.2% and 57.9%, respectively.
Turning to `Oc1ccc(-c2nnc(SCc3ccc(O)c4ncccc34)o2)cc1`, the growth was 13.4% in the assay on NCI-H23 lung; 8.78% (active) with NCI-H226 lung; 19.8% with NCI-H322M lung; 13.9% in the assay on HOP-62 NSCLC; 2.22% (active) in the assay with NCI-H460 lung; -15.9% (active) in the assay on HOP-92 NSCLC. The growth with NCI-H522 lung was 11.4%; in the assay with A549/ATCC NSCLC, 15.2%; with 786-0 renal it was 20.5%; in the assay with COLO 205 colon it was 46.2%; in the assay on DU-145 prostate, 21.2%; in the assay with K-562 leukemia it was 14.2%. Besides, the growth with MALME-3M melanoma was 18.7%; in the assay on MDA-MB-231 breast it was 24.5%; with RXF 393 renal it was -3.04% (active); with SF-268 CNS, 15.9%; in the assay with SF-295 CNS, 0.187% (active); with SF-539 CNS it was 13.8%. The growth is 1.45% (active) with UACC-257 melanoma and 0.609% (active) in the assay with M14 melanoma.
With `Cc1csc(Nc2cccc(Nc3nc(C)cs3)c2)n1`, the growth in the assay with NCI-H23 lung is 58.4%; in the assay with NCI-H226 lung, 85%; with NCI-H322M lung, 96.2%; in the assay with HOP-62 NSCLC, 98.8%; in the assay with NCI-H460 lung, 76.5%; with HOP-92 NSCLC it was 52.2%. Besides, the growth in the assay with NCI-H522 lung was 73.3%; in the assay with A549/ATCC NSCLC it was 88%; in the assay with 786-0 renal, 94.5%; in the assay on COLO 205 colon it was 87.2%; with DU-145 prostate, 83.8%; with K-562 leukemia it was 60.1%. The growth in the assay with MALME-3M melanoma is 84.8%; in the assay with MDA-MB-231 breast, 79.2%; with RXF 393 renal, 91%; in the assay on SF-268 CNS, 85.2%; with SF-295 CNS it was 66.2%; in the assay with SF-539 CNS, 83.8%. Besides, the growth in the assay with UACC-257 melanoma was 89.7%; in the assay with M14 melanoma, 86%.
`CC(=O)Nc1nc2c(s1)C1=CC[C@H]3[C@@H]4CC[C@H](C(C)=O)[C@@]4(C)CC[C@@H]3[C@@]1(C)CC2`: the growth is 81.2% with NCI-H23 lung; 94.8% in the assay on NCI-H226 lung; 77.1% with NCI-H322M lung; 62.8% in the assay with HOP-62 NSCLC; 64.4% in the assay on NCI-H460 lung; 105% with HOP-92 NSCLC. Moreover, the growth with NCI-H522 lung was 90.8%; in the assay on A549/ATCC NSCLC, 51.7%; in the assay on 786-0 renal, 25%; with COLO 205 colon it was 57%; in the assay on DU-145 prostate, 85.9%; with K-562 leukemia, 8.05% (active). The growth is 72.6% with MALME-3M melanoma; 57.7% in the assay with MDA-MB-231 breast; -29.3% (active) with RXF 393 renal; 90.2% with SF-268 CNS; -16.9% (active) with SF-295 CNS; 40.2% with SF-539 CNS. For the same molecule, the growth with UACC-257 melanoma is 73.2%; in the assay on M14 melanoma it was 87%.
`CCc1ccc(NC(=O)N[C@@H](Cc2cc(F)cc(F)c2)C(=O)N[C@@H]2C(=O)N3CCC[C@H]3C(=O)N3CCO[C@H](C)[C@H]3C(=O)N[C@@H](CO)C(=O)N3C[C@H](C)C[C@H]3C(=O)O[C@H]2C)c(F)c1`: the growth is 35.4% with NCI-H23 lung; 4.36% (active) with NCI-H226 lung; 50.8% in the assay with NCI-H322M lung; 32.6% in the assay with HOP-62 NSCLC; 16.3% in the assay with NCI-H460 lung; -1.76% (active) in the assay with HOP-92 NSCLC. For the same molecule, the growth in the assay with NCI-H522 lung was 17.5%; with A549/ATCC NSCLC, 26.9%; in the assay with 786-0 renal it was 39.8%; in the assay with COLO 205 colon, -42.7% (active); in the assay with DU-145 prostate, 26.4%; with K-562 leukemia, 21.5%. Moreover, the growth in the assay on MALME-3M melanoma is 40.8%; with MDA-MB-231 breast, 33.3%; with RXF 393 renal it was -5.23% (active); in the assay on SF-268 CNS it was 32.4%; with SF-295 CNS it was 12.6%; with SF-539 CNS it was 39.9%. For the same molecule, the growth was 12.9% with UACC-257 melanoma and 24% with M14 melanoma.
Regarding `O=C(NNc1nc2cc(F)ccc2n2cncc12)c1cnccn1`, the growth in the assay with NCI-H23 lung was 37.4%; with NCI-H226 lung, 44.6%; in the assay on NCI-H322M lung, 25.4%; with HOP-62 NSCLC, 36.1%; with NCI-H460 lung, 4.66% (active); in the assay on HOP-92 NSCLC it was 63.7%. The growth with NCI-H522 lung was 24.3%; in the assay with A549/ATCC NSCLC, 22.2%; in the assay with 786-0 renal it was 10%; in the assay on COLO 205 colon, 19.5%; in the assay on DU-145 prostate it was 26.6%; in the assay with K-562 leukemia it was 23.9%. The growth in the assay with MALME-3M melanoma was 29.5%; in the assay on MDA-MB-231 breast it was 34.1%; in the assay with RXF 393 renal, 68.6%; in the assay on SF-268 CNS it was 28.3%; with SF-295 CNS, 0.0659% (active); in the assay on SF-539 CNS, 30.1%. Besides, the growth is 36.5% in the assay on UACC-257 melanoma and 0.271% (active) in the assay with M14 melanoma.
As to `CC(C)=CCc1c(O)c(CC=C(C)C)c2c(c1O)C(=O)C1=C[C@@H]3C[C@H]4C(C)(C)O[C@@](C/C=C(\C)C(=O)O)(C3=O)[C@@]14O2`, the growth is -59.3% (active) with NCI-H23 lung; 72.1% with NCI-H226 lung; 21.7% in the assay with NCI-H322M lung; -13.7% (active) in the assay with HOP-62 NSCLC; -41.8% (active) with NCI-H460 lung; -21.8% (active) in the assay on HOP-92 NSCLC. The growth in the assay with NCI-H522 lung was -51.4% (active); in the assay on A549/ATCC NSCLC it was 4.97% (active); in the assay on 786-0 renal, -27.6% (active); in the assay with COLO 205 colon, -94.2% (active); in the assay on DU-145 prostate it was -60.5% (active); in the assay on K-562 leukemia, 5.16% (active). Also, the growth in the assay on MALME-3M melanoma was -19.3% (active); with MDA-MB-231 breast, 29.8%; with RXF 393 renal, -82.2% (active); in the assay on SF-268 CNS, 5.98% (active); in the assay on SF-295 CNS, -9.35% (active); in the assay with SF-539 CNS, -77.5% (active). In addition, the results for the growth in the assay on UACC-257 melanoma and in the assay with M14 melanoma were -38.2% (active) and 5.07% (active), respectively.
